Reference: PubChem BioAssay (Tox21)
Inconclusive results are not listed. Where a call stands in place of a potency, no number is given. Active and inactive are the calls of the source. Calls follow the shape of the dose curve; as a rule, active = well fitted cell-killing curve with a large enough effect in the repeat runs; inconclusive = weak or mixed curves; inactive = flat fitted curve, though single readings scatter.

Assay: qHTS assay to identify small molecule antagonists of the estrogen receptor beta (ER-beta) signaling pathway - cell viability counter screen (AID 1259382); also: nearly all actives have a fitted effect of over 55% in size
Settings: ER-beta-UAS-bla HEK293T viability, CellTiter-Glo luminescence, 16 h; series mostly up to 92.4 µM
From the text: U.S. Tox21 Program National Center for Advancing Translational Sciences [NCATS] NIH Chemical Genomics Center [NCGC] U.S. Environmental Protection Agency [EPA] National Institutes of Environmental Health Sciences [NIEHS] National Toxicology Program [NTP] U.S. Food and Drug Administration [FDA] Tox21 Assay Overview: Estrogen receptor (ER), a nuclear hormone receptor, plays an important role in development, metabolic homeostasis and reproduction. Two subtypes of ER, ER-alpha and ER-beta, have similar expression patterns with some uniqueness in both types. Endocrine disrupting chemicals (EDCs) and their interactions with steroid hormone receptors like ER causes disruption of normal endocrine function. To identify the compounds that inhibit ER signaling, an ER-beta-UAS-bla GripTite cell line (Life Technologies, Madison, WI, USA) containing a beta-lactamase reporter gene under the control of an UAS response element was used to screen Tox21 10K compound library. The cytotoxicity of the Tox21 compound library against the ER-beta-bla cell line was tested in parallel by measuring the cell viability using CellTiter-Glo assay in the same wells.
Tox21 Assay Protocol Summary: ER-beta-UAS-bla HEK293T cells were dispensed at 2,000 cells/4 uL of assay medium containing 2% charcoal stripped FBS per well into black wall/clear-bottom 1536-well plates using a Multidrop Combi (ThermoFisher Scientific, Waltham, MA) dispenser. After the assay plates were incubated at a 37C and 5% CO2 for 6 hr, 23 nL of compounds dissolved in DMSO, positive controls or DMSO only was transferred to the assay plate by a Pintool station (Kalypsys, San Diego, CA), followed by addition of 1 uL (1nM as final concentration) of 17-beta-estradiol (E2) in assay medium using a Flying Reagent Dispenser (FRD, Aurora Discovery, San Diego, CA). The plates were incubated at 37C and 5% CO2 for 16 hr. Then 1 uL of LiveBLAzer B/G FRET substrate was added using a Flying Reagent Dispenser, the plates were incubated at room temperature for 2 hours, and fluorescence intensity was measured by an Envision plate reader (PerkinElmer, Shelton, CT). For cell viability readout that measures cytotoxicity, 4 uL/well of CellTiter-Glo reagent was added into the assay plates using a FRD. After 30 min incubation at room temperature, the luminescence intensity in the plates was measured using a ViewLux (PerkinElmer) plate reader.
Potency is read from the fitted curve at half-maximal effect.

Row | Structure (SMILES) | Potency | activity change, negative = cytotoxicity
1 | Cc1cc(CC(=O)O)c(C)n1-c1ccc(Cl)cc1 | inactive | 
2 | ClC(Cl)(Cl)c1ccc(C(Cl)(Cl)Cl)cc1 | inactive | 
3 | CNS(=O)(=O)Cc1ccc2[nH]cc(CCN(C)C)c2c1 | inactive | 
4 | O=C(O)c1cn(C2CC2)c2cc(Cl)c(F)cc2c1=O | inactive | 
5 | Cc1ccccc1N=Nc1ccc(N=Nc2c(O)ccc3ccccc23)c(C)c1 | inactive | 
6 | O=S1(=O)c2cccc3cccc(c23)N1CCCN1CCN(c2ccc(F)cc2)CC1 | inactive | 
7 | CC1(C)CCC(C)(C)c2cc(NC(=O)c3ccc(C(=O)O)cc3)ccc21 | inactive | 
8 | CC(=O)[C@@]1(O)CC[C@H]2[C@@H]3C[C@H](C)C4=CC(=O)CC[C@]4(C)[C@H]3CC[C@@]21C | inactive | 
9 | CN1CCC[C@@H]1c1cccnc1 | inactive | 
10 | CCN(CCO)CCCC(C)Nc1ccnc2cc(Cl)ccc12 (stereo not given) |  | -2.09% [at 8.39 µM] (inactive)
11 | C=CC[N+]1([C@H]2C[C@H]3[C@@H]4CC[C@H]5C[C@H](OC(C)=O)[C@@H](N6CCCCC6)C[C@]5(C)[C@H]4CC[C@]3(C)[C@H]2OC(=O)CC)CCCCC1 | inactive | 
12 | CCCCCC/C=C/C=O | inactive | 
13 | CCOC(=O)C1=NN(c2ccccc2)C(=O)C1 | inactive | 
14 | CCOc1cc(OCC)c(C(=O)CCC(=O)O)cc1OCC | inactive | 
15 | O=C(c1ccc(O)cc1)c1ccc(O)cc1 | inactive | 
16 | Cc1ccc(C)o1 | inactive | 
17 | c1ccc(OCc2ccc(CCCN3CCOCC3)cc2)cc1 | inactive | 
18 | O=C(O)Cn1c(C(=O)Nc2nc(-c3ccccc3Cl)cs2)cc2ccccc21 | inactive | 
19 | Cn1c(=O)c2c(ncn2CC(O)CO)n(C)c1=O (stereo not given) | inactive | 
20 | CC(C)NCC(O)c1cc(O)cc(O)c1 (stereo not given) | inactive | 

Row | Structure (SMILES) | Potency | activity change, negative = cytotoxicity
21 | N=C(N=C(N)N)N1CCOCC1 | inactive | 
22 | CCC(=O)OC(C)(C)C1CC=C(C)CC1 (stereo not given) | inactive | 
23 | O=C(Cl)c1ccc([N+](=O)[O-])cc1 | inactive | 
24 | CN1CCN(C2=Nc3ccccc3Sc3ccc(Cl)cc32)CC1 | inactive | 
25 | CC(C)c1cccc(C(C)C)c1NC(=O)NS(=O)(=O)c1cc(C(C)(C)O)co1 | inactive | 
26 | CCCC(=O)OCC | inactive | 
27 | CCOc1nc2cccc(C(=O)O)c2n1Cc1ccc(-c2ccccc2-c2nn[nH]n2)cc1 | inactive | 
28 | O=C(C(=O)c1ccc(Br)cc1)c1ccc(Br)cc1 |  | -2.64% [at 19 µM] (inactive)
29 | CCN1CCC[C@H]1CNC(=O)c1c(OC)ccc(Br)c1OC | inactive | 
30 | O=C(O)/C=C/c1cnc[nH]1 | inactive | 
31 | O=c1[nH]cnc2ccccc12 | inactive | 
32 | CNCC[C@@H](Oc1ccccc1C)c1ccccc1 | 23.7 µM (active) | 
33 | O=C1CCCCCO1 | inactive | 
34 | CC(CN)CCCN (stereo not given) | inactive | 
35 | O=C(/C=C/c1ccc(O)c(O)c1)O[C@@H]1C[C@](O)(C(=O)O)C[C@@H](O)[C@H]1O | inactive | 
36 | Nc1nc(N)c2nc(CNc3ccc(C(=O)N[C@@H](CCC(=O)O)C(=O)O)cc3)cnc2n1 | inactive | 
37 | CCCCCCCCC(CO)CCCCCC (stereo not given) | inactive | 
38 | N#CCc1cccc(C(F)(F)F)c1 | inactive | 
39 | CC(C)(C)c1ccc(OCC2CO2)cc1 (stereo not given) | inactive | 
40 | FC(F)(F)C(F)(F)C(F)(F)C(F)(F)C(F)(F)C(F)(F)CCI | inactive | 
